Test results published in PubChem BioAssay (NCATS).
Records with an inconclusive call do not appear. Active and inactive are the calls of the source. Calls come from the whole dose curve; as a rule, active = well fitted curve in the direction sought with a large enough effect; inconclusive = small, poorly fitted or top-dose-only effect, or another doubt; inactive = no such curve, though single readings can be large; an effect the other way counts as inactive or inconclusive.

Columns and labels:
[1] = biological target: Rap guanine nucleotide exchange factor 3 (Homo sapiens) (UniProt O95398); test: Confirmatory qHTS for antagonist of cAMP-regulated guanine nucleotide exchange factor 3 (EPAC1) (AID 1645880); conditions: EPAC1 Rap1B-BODIPY-GDP exchange, fluorescence; activity, negative = inhibition: at 115 µM (top of the series); note: nearly all actives have a fitted effect of over 55% in size; note: potency is the fitted concentration of half-maximal effect;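 for activity, negative = inhibition: plate controls were DMSO only for no effect and full effect of the ATA control for full effect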
Rap guanine nucleotide exchange factor 3 (Homo sapiens), sequence (O95398 whole entry, looked up): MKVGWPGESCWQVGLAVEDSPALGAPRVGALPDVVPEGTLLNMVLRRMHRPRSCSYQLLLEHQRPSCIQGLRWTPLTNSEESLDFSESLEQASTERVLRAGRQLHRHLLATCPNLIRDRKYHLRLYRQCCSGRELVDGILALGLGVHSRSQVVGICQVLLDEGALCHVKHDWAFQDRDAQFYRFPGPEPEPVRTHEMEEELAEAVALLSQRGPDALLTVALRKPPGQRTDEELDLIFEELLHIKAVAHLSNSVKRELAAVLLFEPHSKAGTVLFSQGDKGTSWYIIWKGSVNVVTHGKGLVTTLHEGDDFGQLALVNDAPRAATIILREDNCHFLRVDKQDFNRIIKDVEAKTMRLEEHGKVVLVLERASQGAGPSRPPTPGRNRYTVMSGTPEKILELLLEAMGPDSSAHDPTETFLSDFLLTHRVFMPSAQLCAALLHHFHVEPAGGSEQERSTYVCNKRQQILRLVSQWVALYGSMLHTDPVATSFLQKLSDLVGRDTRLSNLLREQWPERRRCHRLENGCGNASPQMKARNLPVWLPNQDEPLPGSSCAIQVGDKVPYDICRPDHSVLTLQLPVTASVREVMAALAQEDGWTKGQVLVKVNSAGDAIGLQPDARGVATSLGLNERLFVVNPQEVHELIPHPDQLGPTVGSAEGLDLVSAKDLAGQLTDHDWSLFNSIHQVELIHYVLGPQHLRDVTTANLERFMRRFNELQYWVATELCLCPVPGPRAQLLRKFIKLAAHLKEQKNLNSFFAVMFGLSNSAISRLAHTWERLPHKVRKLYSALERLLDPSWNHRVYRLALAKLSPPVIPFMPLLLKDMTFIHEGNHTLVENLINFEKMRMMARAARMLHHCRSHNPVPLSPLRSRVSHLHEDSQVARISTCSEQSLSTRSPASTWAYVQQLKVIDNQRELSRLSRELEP
Method in brief: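 Nucleotide exchange uses 100 nM EPAC1, 250 nM RAP1B-BODIPY-GDP and 50 uM GDP, with compounds in a concentration-titration series. After 5 min at room temperature, fluorescence (480 nm ex/540 nm em) is read every 5 min for 30 min. Data are normalized to control ATA and DMSO.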

[2] = biological target: Rap guanine nucleotide exchange factor 3 (Homo sapiens) (UniProt O95398); test: Confirmatory qHTS for agonist of cAMP-regulated guanine nucleotide exchange factor 3 (EPAC1) (AID 1645881); note: nearly all actives have a fitted effect of over 75% in size; note: potency is the fitted concentration of half-maximal effect;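 for activation: EPAC1 catalysed release of BODIPY-GDP from Rap1B seen as fluorescence loss; 100% = effect of cAMP agonist control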
[3] = biological target: Rap guanine nucleotide exchange factor 4 (Homo sapiens) (UniProt Q8WZA2); test: Confirmatory qHTS for agonist of cAMP-regulated guanine nucleotide exchange factor 4 (EPAC2) (AID 1645884);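 note: nucleotide exchange releases bodipy-GDP from Rap1 and this lowers its fluorescence; nearly all actives have a fitted effect of over 65% in size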; note: potency is the fitted concentration of half-maximal effect; for activation: % is set by controls: 0 for no effect and ±100 for the full control effect
Rap guanine nucleotide exchange factor 4 (Homo sapiens), sequence (Q8WZA2 whole entry, looked up): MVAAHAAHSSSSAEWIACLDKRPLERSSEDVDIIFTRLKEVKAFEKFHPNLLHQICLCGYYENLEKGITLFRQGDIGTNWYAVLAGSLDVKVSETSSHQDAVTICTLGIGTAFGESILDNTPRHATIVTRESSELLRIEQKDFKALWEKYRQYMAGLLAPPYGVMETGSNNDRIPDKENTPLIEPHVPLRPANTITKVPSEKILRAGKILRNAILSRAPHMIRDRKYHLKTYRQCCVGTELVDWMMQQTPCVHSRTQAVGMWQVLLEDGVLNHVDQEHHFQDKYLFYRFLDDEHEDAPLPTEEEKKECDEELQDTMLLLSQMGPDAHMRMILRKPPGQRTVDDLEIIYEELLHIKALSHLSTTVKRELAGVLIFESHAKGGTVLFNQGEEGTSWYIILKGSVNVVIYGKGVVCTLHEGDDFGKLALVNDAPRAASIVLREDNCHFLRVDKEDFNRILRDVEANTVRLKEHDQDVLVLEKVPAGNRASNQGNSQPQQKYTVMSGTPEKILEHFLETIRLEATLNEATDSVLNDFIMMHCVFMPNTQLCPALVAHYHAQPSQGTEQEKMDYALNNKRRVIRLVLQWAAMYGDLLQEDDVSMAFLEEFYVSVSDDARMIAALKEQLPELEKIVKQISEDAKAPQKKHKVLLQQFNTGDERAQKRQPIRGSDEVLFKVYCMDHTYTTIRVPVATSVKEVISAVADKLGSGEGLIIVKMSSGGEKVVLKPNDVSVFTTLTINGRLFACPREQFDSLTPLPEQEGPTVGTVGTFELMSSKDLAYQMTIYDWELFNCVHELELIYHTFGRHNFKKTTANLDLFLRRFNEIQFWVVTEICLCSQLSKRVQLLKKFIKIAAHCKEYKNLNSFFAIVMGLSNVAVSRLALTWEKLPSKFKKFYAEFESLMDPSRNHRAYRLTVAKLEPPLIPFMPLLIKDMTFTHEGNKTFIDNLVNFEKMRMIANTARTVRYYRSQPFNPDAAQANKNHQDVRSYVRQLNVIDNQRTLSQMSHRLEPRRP

[4] = biological target: Rap guanine nucleotide exchange factor 4 (Homo sapiens) (UniProt Q8WZA2); test: Confirmatory qHTS for antagonist of cAMP-regulated guanine nucleotide exchange factor 4 (EPAC2) (AID 1645885); note: nearly all actives have a fitted effect of over 25% in size; note: potency is the fitted concentration of half-maximal effect; for activity change, negative = inhibition: % is set by controls: 0 for no effect and ±100 for the full control effect
[5] = biological target: Rap guanine nucleotide exchange factor 3 (Homo sapiens) (UniProt O95398); test: Counterscreen qHTS for antagonist of cAMP-regulated guanine nucleotide exchange factor 3 (EPAC1) (AID 1645888);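 note: fluorescence loss as bound BODIPY-GDP is released from Rap1B; % of control where 0% means no effect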
Method in brief: (§1)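 Measured: fluorescence of BODIPY-GDP bound to Rap1B, which falls as exchange proceeds. Conditions include 50 uM competing GDP, 5 and 30 min reads, and a later cAMP challenge for antagonist detection.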

[6] = biological target: Rap guanine nucleotide exchange factor 3 (Homo sapiens) (UniProt O95398); test: Counterscreen qHTS for agonist of cAMP-regulated guanine nucleotide exchange factor 3 (EPAC1) (AID 1645889); note: nearly all actives have a fitted effect of over 40% in size; note: potency is the fitted concentration of half-maximal effect; for activation: % of control where 0% means no effect
Method in brief: as §1

CCCSc1nc(C)cc(C)c1S(=O)(=O)c1ccccc1C
inactive: Potency [1] | Potency [2] | Potency [3] | Potency [4] | Potency [5] | Potency [6]

Cc1ccc(S(=O)(=O)CCC(=O)Nc2sccc2C#N)cc1
inactive: Potency [1] | Potency [2] | activation [3] 6.67% [at 17.1 µM, percent relative to cAMP agonist control] | Potency [4] | activity change, negative = inhibition [5] -10.4% [at 30.8 µM] | activation [6] 34.4% [at 30.8 µM]

COc1ccc(/C=N\NC(=O)c2cc3c(ccc4ccccc43)o2)cc1O
inactive: Potency [1] | Potency [2] | activation [3] 5.26% [at 17.1 µM, percent relative to cAMP agonist control] | Potency [4] | activity change, negative = inhibition [5] 0.0783% [at 30.8 µM] | activation [6] 29.4% [at 30.8 µM]

COc1ccc(NC(=O)CCCSc2nc(-c3ccco3)cc(C(F)(F)F)n2)cc1
inactive: Potency [1] | Potency [2] | Potency [3] | Potency [4] | Potency [5] | Potency [6]

O=C(CSC1=NCCS1)N1N=C(c2cccs2)CC1c1ccc(F)cc1 (stereo not given)
inactive: Potency [1] | Potency [2] | activation [3] 6.13% [at 17.1 µM, percent relative to cAMP agonist control] | Potency [4] | activity change, negative = inhibition [5] 4.6% [at 30.8 µM] | activation [6] 21.2% [at 30.8 µM]

CN1/C(=C\C=C2/SC(=S)N(CC(=O)O)C2=O)C(C)(C)c2ccccc21
active: Potency [2] 44.7 µM | Potency [3] 7.94 µM | Potency [6] 10 µM
inactive: Potency [1] | Potency [4] | activity change, negative = inhibition [5] 286% [at 30.8 µM]

Cc1c(C(=O)N2CCC2)oc2ccc(Br)cc12
active: Potency [4] 33.8 µM
inactive: Potency [1] | Potency [2] | Potency [3] | Potency [5] | Potency [6]

CCOC(=O)c1cc(-c2nnc(SCC(=O)Nc3ccc(F)cc3)o2)c(C)nc1C
inactive: Potency [1] | Potency [2] | Potency [3] | Potency [4] | Potency [5] | Potency [6]

Cc1ccc(C(=O)Nc2ccccc2[N+](=O)[O-])cc1S(=O)(=O)N1CCOCC1
inactive: Potency [1] | Potency [2] | Potency [3] | Potency [4] | Potency [5] | Potency [6]

CCN(CC(=O)Nc1ccccc1OC)C(=O)c1ccc(N(C)S(=O)(=O)c2ccc(C)cc2)cc1
inactive: Potency [1] | Potency [2] | Potency [3] | Potency [4] | Potency [5] | Potency [6]

COc1ccccc1N1CCN(S(=O)(=O)c2ccc3c(c2)NC(=O)C(C)C(=O)N3)CC1 (stereo not given)
inactive: Potency [1] | Potency [2] | Potency [3] | Potency [4] | Potency [5] | Potency [6]

CC(C)c1nn2c(=O)cc(COC(=O)c3cccc(NC(=O)c4cccs4)c3)nc2s1
inactive: Potency [1] | Potency [2] | Potency [3] | Potency [4] | Potency [5] | Potency [6]

CCCn1c(=O)n(C)c(=O)c2c(SCC(=O)NCc3ccco3)nc(C3CC3)nc21
inactive: Potency [1] | Potency [2] | Potency [3] | Potency [4] | Potency [5] | Potency [6]

COc1ccc(/C=N/Nc2nnc(C)n2N)cc1OC(C)=O
inactive: Potency [1] | Potency [2] | Potency [3] | Potency [4] | Potency [5] | Potency [6]

COc1ccc(C)cc1NC(=O)c1ccccc1NS(=O)(=O)c1ccc(Cl)s1
inactive: Potency [2] | Potency [3] | Potency [4] | Potency [5] | Potency [6]
active: Potency [1] 75.7 µM

NC(=O)c1ccsc1NC(=O)CS(=O)(=O)c1ccc(F)cc1
inactive: Potency [1] | Potency [2] | Potency [3] | Potency [4] | Potency [5] | Potency [6]

COc1ccc(C2CC(c3ccccc3OC(C)=O)=NN2C(C)=O)cc1 (stereo not given)
inactive: Potency [1] | Potency [2] | Potency [3] | Potency [4] | Potency [5] | Potency [6]

CC(C)Oc1nc(-c2ccccc2Cl)nc2ccccc12
inactive: Potency [1] | Potency [2] | Potency [3] | Potency [4] | Potency [5] | Potency [6]

O=C(CSc1nc2ccsc2c(=O)n1CC1CCC(C(=O)O)CC1)c1ccc(Cl)cc1 (stereo not given)
inactive: Potency [2] | Potency [3] | Potency [4] | Potency [5] | Potency [6]
active: Potency [1] 47.8 µM

Cc1ccc(C)c(S(=O)(=O)N2CCN(C(=O)CCc3nc4ccccc4c(=O)[nH]3)CC2)c1
inactive: Potency [1] | Potency [2] | activation [3] 4.63% [at 17.1 µM, percent relative to cAMP agonist control] | Potency [4] | activity change, negative = inhibition [5] -11.5% [at 30.8 µM] | activation [6] 23.6% [at 30.8 µM]
